The values below come from PubChem BioAssay (EPA / NIEHS).

Structures are written as SMILES. Records with an inconclusive call do not appear. Calls of active or inactive are those of the source. How the source made its calls, unless noted: active means hit-call score of the fitted dose curve at least 0.9, where 1 is the maximum; inconclusive means response in the unintended direction; inactive means score below 0.9.

A short description of test [1]: ATG_XTT_Cytotoxicity_XSP2: Cytotoxicity Assessment in the Attagene TRANS-FACTORIAL Multi-Species (XSP2) HepG2 Assay (AID 2283837). In a few lines: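 XTT-based cell number read-out in human HepG2 liver cells carrying transfected reporter units, measured 24 h after chemical dosing. Activity is signal loss versus DMSO baseline.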
The nature of test [2]: CEETOX_H295R_ANDR_noMTC: CeeTox H295R High-throughput Steroidogenesis Assay for Androstenedione (ANDR), maximum tolerated concentration (MTC) filtered results only (AID 2283915; active means hit-call score of the fitted dose curve at least 0.9, where 1 is the maximum; inactive means score below 0.9). The note with it: actives raise or lower the signal. In a few lines: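 Androstenedione secreted into medium was measured by LC-MS/MS after MTBE extraction. Human adrenal H295R cells received 10 uM forskolin for 48 h before 48 h chemical exposure (0.1% DMSO). Gain or loss fitted against DMSO, including concentrations above the MTT-derived MTC.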

`O=c1c(-c2ccc(O)cc2)coc2cc(O)cc(O)c12`: the call in test [1] was inactive. With `CC1(C)NC(=O)N(c2ccc([N+](=O)[O-])c(C(F)(F)F)c2)C1=O`, in test [1], the result was inactive.

With `O=C(O)c1ccccc1C(=O)OCc1ccccc1`, the compound was classed as inactive in test [2].
